Data: PubChem BioAssay (EPA / NIEHS)
Active and inactive are the calls of the source. How the source made its calls: active means hit-call score of the fitted dose curve at least 0.9, where 1 is the maximum; inactive means score below 0.9. Peptide text beside a SMILES is read from it.

assay: ATG_AP_1_CIS: Attagene CIS-FACTORIAL HepG2 Assay for human Activator Protein 1 (AP-1) (AID 2282931); conditions: HepG2 Attagene cis-factorial AP-1 reporter mRNA; actives raise or lower the signal
Experimental: ATG_CIS is a cell-based, multiplexed-readout assay that uses HepG2, a human liver cell line, with measurements taken at 24 hours after chemical dosing in a 24-well plate.ATG_AP_1_CIS is one of 52 assay component(s) measured or calculated from the ATG_CIS assay. It is designed to make measurements of mRNA induction, a form of inducible reporter, as detected with fluorescence intensity signals by Reverse transcription polymerase chain reaction (RT-PCR) and Capillary electrophoresis technology.Data from the assay component ATG_AP_1_CIS was analyzed into 1 assay endpoint. This assay endpoint, ATG_AP_1_CIS, was analyzed with bidirectional fitting relative to DMSO as the negative control and baseline of activity. Using a type of inducible reporter, measures of mRNA for gain or loss-of-signal activity can be used to understand the reporter gene at the transcription factor-level as they relate to the gene FOS and JUN. Furthermore, this assay endpoint can be referred to as a primary readout, because this assay has produced multiple assay endpoints where this one serves a reporter gene function. To generalize the intended target to other relatable targets, this assay endpoint is annotated to the dna binding intended target family, where the subfamily is basic leucine zipper.
Human liver HepG2 cells are transiently transfected with multiple reporter transcription units (MRTUs) in 6-well plates using FuGene 6 reagent (Roche; 3 ml FuGene/1 mg DNA). The MRTU constructs are regulated by a cis-regulating element (promoter). […] A major difference between the CIS and TRANS system is that in CIS activities of endogenous TFs are measured, whereas the TRANS assay evaluates changes in activities of exogenous, chimeric NR-Gal4 proteins. […] At the end of 24 hour incubation, total RNA was isolated using TriZol reagent (Invitrogen). The isolated RNA is then reverse-transcribed using oligo(dT) primer and Mo-MLV reverse transcriptase (Invitrogen) with DNAse I (Ambion) treatment for 30 min. The one-tenth of the produced cDNA was amplified by PCR using Taq DNA polymerase (Invitrogen) and two reporter sequence-specific primers. The PCR products were fluorescently labeled by primer extension with 6-arboxyfluorescein (6-FAM) 5'-labeled reporter sequence-specific primer (2 min at 95 C, 20 s at 68 C and 10 min at 72 C) and these products were digested with 5U of HpaI (New England Biolabs) for 2h at 37 C. The fragments were purified using Qiaquick PCR columns (Qiagen), analyzed on an ABI 3130xL genetic analyzer (Applied Biosystems) with peak positions identified by using a set of X-rhodamine (ROX)-labeled MapMarker1000 molecular weight standards (BioVentures). The raw capillary electrophoresis data was processed using Attagraph software (Attagene).

| SMILES | outcome | AC50 |
| --- | --- | --- |
| CC1OC(=O)C(C)OC1=O (stereo not given) | inactive | – |
| CCCCC(C=O)CC (stereo not given) | inactive | – |
| C=CCCCCCCCCO | inactive | – |
| COc1ccc(C(=O)/C(Br)=C\C(=O)O)cc1 | – | 26.4 µM (active) |
| CC=CC(=O)OCC(C)C | inactive | – |
| CC(C)(CO)C(O)C(=O)NCCCO (stereo not given) | inactive | – |
| CC(C)=NNC(N)=S | inactive | – |
| C=C[C@@]1(C)CC(=O)[C@]2(O)[C@@]3(C)[C@@H](O)CCC(C)(C)[C@@H]3[C@H](O)[C@H](OC(C)=O)[C@@]2(C)O1 | inactive | – |
| CC(=O)OC1CCCCC1C(C)(C)C (stereo not given) | inactive | – |
| C1CNCCN1 | inactive | – |
| O=C(O)c1cc(O)c2ccccc2c1O | inactive | – |
| O=C(O)CC(C(=O)O)S(=O)(=O)O (stereo not given) | inactive | – |
| COC(=O)C=Cc1ccccc1 | inactive | – |
| CCCCCCCCC(CO)CCCCCC (stereo not given) | inactive | – |
| C=CCCCCCCCCC=O | inactive | – |
| CC1CC(=O)CC(C)(C)C1 (stereo not given) | inactive | – |
| COc1cc(O)c(C(=O)c2ccccc2)cc1S(=O)(=O)O | inactive | – |
| CC1CCC(C(C)(C)S)C(=O)C1 (stereo not given) | inactive | – |
| O=C(OCc1ccccc1)c1ccc(O)cc1 | inactive | – |
| Nc1nc(N)nc(-c2ccccc2)n1 | inactive | – |

| SMILES | outcome | AC50 |
| --- | --- | --- |
| Cc1c(C(=O)c2c[nH]n(C)c2=O)ccc(S(C)(=O)=O)c1C1=NOCC1 | inactive | – |
| CCCC/C=C/C=C\C=O | – | 149 µM (active) |
| COC(=O)[C@H](Cc1ccccc1)NC(=O)[C@@H](N)CC(=O)O (H-Asp-Phe-OMe) | inactive | – |
| O=C1CCCN1C1CCCCC1 | inactive | – |
| CC1(C)C(=O)N(CO)C(=O)N1CO | inactive | – |
| CC(=O)OC1CCCCC1 | inactive | – |
| CC1(C)CCC[C@]2(C)[C@H]3CC(=O)O[C@]3(C)CC[C@@H]12 | inactive | – |
| CCCCCCCCCCCCCCCCCCOS(=O)(=O)O | – | 20.3 µM (active) |
| COC(=O)CC(C)CCC=C(C)C (stereo not given) | inactive | – |
| Cc1c(Cl)cccc1Cl | inactive | – |
| O=C(O)CCC(=O)O | inactive | – |
| CC(=O)C(C)C | inactive | – |
| Cc1ccc(S(=O)(=O)N=C=O)cc1 | inactive | – |
| CCC(C)c1ccccc1 (stereo not given) | inactive | – |
| CCN1CN(CC)CN(CC)C1 | inactive | – |
| C=CC(=O)NCOCCCC | inactive | – |
| Cc1cc(=O)[nH]c(=O)[nH]1 | inactive | – |
| CCCCCCCCCC(C)=O | inactive | – |
| CC(C)C(=O)OCCc1ccccc1 | inactive | – |
| CCOC(=O)c1ccc(C)cc1 | inactive | – |
